# Test results from the supplement of paper PMC3334620.
# The full ranking holds about 33,000 sequences; the median of “E-score (-0.5 to 0.5)” is about -0.012, and the highest 2% start at about 0.27. Shown is part of a subset that was picked to be rich in the highest values.
# Molecular target: T1, Vhr1 (UniProt P40522)
# T1 sequence: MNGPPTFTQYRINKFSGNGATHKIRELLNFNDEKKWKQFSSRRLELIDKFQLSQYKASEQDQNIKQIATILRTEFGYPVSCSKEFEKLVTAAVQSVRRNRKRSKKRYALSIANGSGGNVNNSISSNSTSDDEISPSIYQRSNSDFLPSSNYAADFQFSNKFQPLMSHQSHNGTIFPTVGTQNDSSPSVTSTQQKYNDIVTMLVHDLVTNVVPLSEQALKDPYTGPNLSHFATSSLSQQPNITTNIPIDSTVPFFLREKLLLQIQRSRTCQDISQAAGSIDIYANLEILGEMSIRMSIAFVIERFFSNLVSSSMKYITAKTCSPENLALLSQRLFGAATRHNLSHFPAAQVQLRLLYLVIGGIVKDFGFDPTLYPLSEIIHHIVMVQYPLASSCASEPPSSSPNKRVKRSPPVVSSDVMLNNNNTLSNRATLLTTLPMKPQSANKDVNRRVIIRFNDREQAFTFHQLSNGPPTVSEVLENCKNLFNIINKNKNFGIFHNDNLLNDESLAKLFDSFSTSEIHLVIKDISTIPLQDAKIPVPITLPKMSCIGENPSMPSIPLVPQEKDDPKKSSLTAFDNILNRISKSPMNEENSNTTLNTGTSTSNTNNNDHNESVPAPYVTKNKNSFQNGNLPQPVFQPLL
# Assay: PBM E-score (8-mer binding enrichment) (E-score (-0.5 to 0.5)); higher = stronger / more preferred TF binding
# Details: protein concentration: 200 nM; construct: GST-full length
# Procedure, shortened: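 Yeast transcription factors, full-length or as DNA-binding domains, were expressed with a GST tag using PURExpress in vitro transcription/translation. At about 100-200 nM they were applied to universal all-10-mer Agilent arrays, double-stranded by primer extension on fresh or once-stripped slides. Fluorescent anti-GST detected bound protein, and masliner normalised the scans. E-scores for ungapped eight-base words, pooled with reverse complements, came from the Universal PBM Analysis Suite.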
row,Sequence,PBM E-score
1,AGTCACTC,0.428
2,AGAGCGAC,0.0123
3,GGAATCCC,0.034
4,ACGGTAAC,0.0764
5,AGGGTGGA,0.0785
6,CTTGACTC,0.262
7,GTCATCGA,0.205
8,AATGACTA,0.353
9,ATATATAG,0.132
10,AAGTCAGC,0.281
11,GCCCAGAC,-0.15
12,ACACTAAA,0.238
13,GACAGACC,-0.067
14,AAAGTCAG,0.119
15,GCTGATTA,0.197
16,CGACTCCA,0.4
17,CTGGTAGA,0.0523
18,GAGGTTGA,-0.131
19,GCATCATA,0.136
20,CAATCATA,0.317
21,CGACTGTC,0.102
22,CGGCCGAA,0.185
23,CGGCTACA,0.153
24,CATGATTA,0.369
25,CCTGATTA,0.158

row,Sequence,PBM E-score
1,CACGAGTC,0.324
2,GATGACAA,-0.00976
3,CTGATTAA,0.191
4,ACAACCCC,-0.061
5,CCTCATCG,0.0284
6,CGAATCTC,-0.0376
7,CTGGGTGA,0.275
8,ACGTGTTC,-0.219
9,GTGGACCA,0.0132
10,GGGATCAA,-0.109
11,CTCGTGAA,0.0314
12,ACAGTGGG,-0.133
13,ATGTGTGG,0.08
14,AGGCGTGA,0.019
15,ACGACTCA,0.445
16,AGCGCGCG,0.0844
17,AGCGACTG,0.194
18,ACTGATTA,0.147
19,GAAAGTTC,-0.349
20,CCATGCGA,0.0318
21,ACTCAGGG,0.27
22,ACGTGATG,0.00697
23,AGATCGAC,-0.0907
24,TAGATTCA,-0.0459
25,GTAGCTTA,0.00186

row,Sequence,PBM E-score
1,ACTGCTCA,0.0795
2,TATACCCA,0.0126
3,ACACACCC,0.198
4,GACTCGCA,0.319
5,GTAGTCAC,0.441
6,CGTCAGTA,0.02
7,GTTAGTGA,0.0216
8,CTGAGTCC,0.292
9,CCACGAAC,0.101
10,AGTCATGC,0.443
11,ATAATCAA,0.0618
12,ATGAGTGG,0.162
13,ACGCACAG,0.04
14,ATTAACTG,0.224
15,GGTCTTTA,-0.0868
16,CAGTCACC,0.307
17,GTTCATGA,0.142
18,AAGACCGG,-0.166
19,CACAGACG,0.104
20,CGGAGTAC,0.0632
21,AAGACTCG,0.0518
22,CACCCACA,0.241
23,GCTATATA,0.0669
24,AGTCAGTG,0.375
25,ATCAGGCC,-0.0546

row,Sequence,PBM E-score
1,TGATAGCA,0.194
2,AAATCATG,0.29
3,GCAGTCCC,0.106
4,CTTGCTGC,-0.113
5,ACTCAATC,0.293
6,GCGACTCC,0.414
7,ACTCACTC,0.254
8,AGACTCAC,0.399
9,CGCGACCC,0.153
10,GAATCATC,0.437
11,CATGAGAC,0.274
12,GATGAATC,0.249
13,ATCATATG,0.174
14,CGTTAGAA,-0.323
15,GCATGCGA,0.159
16,AATCACGT,0.225
17,TGGATCCA,-0.0454
18,AACACAGG,0.0235
19,GGTCATGA,0.239
20,CTATGAAC,0.107
21,CACTACTC,0.205
22,CGTCGACG,0.161
23,GATTCCGC,0.216
24,CGCCCGAA,-0.0969
25,AGTCACGC,0.426

row,Sequence,PBM E-score
1,GTGATTCA,0.408
2,GCACAGCA,0.128
3,CAGTCATG,0.406
4,AGCGACTA,0.211
5,ATGCATGA,0.165
6,ACCCGCCG,0.197
7,ACGACTAC,0.209
8,CCTCCGAC,-0.0621
9,ATGATTAG,0.317
10,AGCCATGA,0.228
11,GAACTATA,0.222
12,ATCATCAG,0.0874
13,ACGATTAC,0.161
14,CGTAATTA,-0.128
15,CTGCACAA,-0.0636
16,AAGTCGCC,-0.0133
17,AGTCTGCC,0.0302
18,ACCATGTA,0.261
19,TGATTCCA,0.364
20,ACTACCAT,0.278
21,CCGCCAAC,0.163
22,AACTCGTA,0.0622
23,CTAATCAC,0.27
24,CACGACTG,0.178
25,CCTCGGCG,0.283

row,Sequence,PBM E-score
1,CTCCCGCC,0.0303
2,CGTCGACC,-0.00578
3,GTCACGCA,0.0821
4,CATGGAGG,-0.101
5,GGAGTCTA,0.0135
6,GCCGCCCC,0.0606
7,CATCCTCG,0.124
8,GGGAGTAA,0.0449
9,CTGATTAC,0.278
10,ACTACCAC,0.175
11,GCAAGTAC,-0.109
12,CCATTCGA,-0.172
13,ATTGAGTA,0.308
14,ACATATCG,0.191
15,CCCAACAG,-0.0293
16,AGATCACC,-0.0605
17,AAATCAGA,0.0175
18,CATGCATC,0.28
19,ACGGTAGT,0.125
20,TAGAGTCA,0.355
21,CGTCAGCA,-0.11
22,GAATGCAC,0.109
23,GTTAGTTA,0.137
24,ATCATGGG,0.272
25,CGTCATGA,0.267

row,Sequence,PBM E-score
1,ATTTCTGA,-0.152
2,AACACCAC,0.0462
3,CGCTTAAC,-0.225
4,AGACTTGC,-0.249
5,GCGAGTCA,0.455
6,AAAGTTCG,-0.228
7,GTCAGTCA,0.267
8,GCGTCAGC,-0.256
9,ACTCCACG,-0.104
10,CATTCGCC,0.00808
11,ACTGGTGG,0.0234
12,GGATCCGA,-0.0296
13,ATGAGTAG,0.189
14,CCTGAGGA,-0.0328
15,TACTGCAA,-0.0559
16,AACTGAGG,-0.0666
17,CTTGCAAC,0.0737
18,AACAGACC,0.0701
19,AATGAGTC,0.426
20,TATGGGCA,0.131
21,ATTATACC,0.112
22,AGATCCCG,0.297
23,CTTGCGGC,-0.0654
24,ACTCTACA,0.0564
